Compounds without any hit were thinned out: in the full panel of roughly 79,000, 15% have a hit. Values without a mark were called inactive. The source made the active and inactive calls. No stated cut-off is given here; in the data, active means growth inhibition above about 70%; inactive means the rest.

Test [1] is described as follows: NCI Yeast Anticancer Drug Screen. Data for the rad50 strain (AID 155).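 Further: 0% = growth of vehicle-only cultures of the same strain.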 As to conditions: S. cerevisiae rad50 strain growth inhibition; at 50.0 µM; hits give high values. Summed up: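 Genetically altered yeast (DNA repair pathway); compound treatment; growth inhibition vs vehicle ctrl.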
A short description of test [2]: NCI Yeast Anticancer Drug Screen. Data for the mec2-1 strain (AID 157). The note with it: S. cerevisiae mec2-1 strain, at 50.0 µM, hits give high values. A digest of the protocol: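 Mutant yeast (mec2-1) grown with compound; growth inhibition relative to vehicle control reported.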
Test [3] in a line: NCI Yeast Anticancer Drug Screen. Data for the sgs1 mgt1 strain (AID 161).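 Further: 0% = growth of cultures given vehicle only.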 The note with it: S. cerevisiae sgs1 mgt1 strain, at 50.0 µM, hits give high values. Summed up: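 Percent growth inhibition was derived by comparing compound-exposed mutant yeast with vehicle-exposed cultures. The strain carries alterations in DNA damage repair.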
Test [4] can be described thus: NCI Yeast Anticancer Drug Screen. Data for the cln2 rad14 strain (AID 165).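 Further: 0% = growth equal to vehicle treated cultures.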 The note with it: S. cerevisiae cln2 rad14 strain, at 50.0 µM, hits give high values. A digest of the protocol: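 Readout is yeast growth inhibition versus vehicle-treated controls, using a strain with cln2 and rad14 alterations exposed to compound.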
A short description of test [5]: NCI Yeast Anticancer Drug Screen. Data for the bub3 strain (AID 167). As to conditions: S. cerevisiae bub3 mutant strain, at 50.0 µM, hits give high values. Summed up: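 Yeast carrying a defined mutation is treated with each compound, and growth is compared with that of vehicle-exposed cells to give inhibition.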
Test [6] can be described thus: NCI Yeast Anticancer Drug Screen. Data for the mlh1 rad18 strain (AID 175). The note with it: S. cerevisiae mlh1 rad18 strain growth inhibition; at 50.0 µM; hits give high values. A digest of the protocol: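 Genetically defined yeast (DNA repair-deficient) exposed to compounds; growth inhibition determined relative to vehicle.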

In the case of `CCCCCc1ccccc1OCC1CO1` (centres undefined), the growth inhibition was 6.75% in test [1]; -9.15% in test [2]; -17.6% in test [3]; 11.6% in test [4]; 5.1% in test [5]; 27.2% in test [6].
Take `COc1ccc(/C=c2/s/c(=C(\C#N)c3nc4ccccc4[nH]3)n(-c3ccccc3)c2=O)cc1`: the growth inhibition is 4% in test [1]; -15.2% in test [2]; -6.4% in test [3]; 13.9% in test [4]; -17.6% in test [5]; 13.2% in test [6].
With `NC(=O)c1nc2ccccc2nc1Nc1ccc(Cl)cc1Cl`, the growth inhibition is 29% in test [1]; 10.2% in test [2]; 7.55% in test [3]; -0.9% in test [4]; 13% in test [5]; 23.2% in test [6].
As for `COC(CN1C(=O)CSC1=S)OC`, the growth inhibition in test [1] was 10.8%; in test [2], -1.65%; in test [3], 27.1%; in test [4], 17.2%; in test [5] it was 29.1%; in test [6] it was -6.8%.
`Cc1cccc([B-]23OCC[N+]2(CNC(=O)c2ccccc2O)CCO3)c1` (centres undefined): the growth inhibition is -21.6% in test [1]; -19.8% in test [2]; -7.5% in test [3]; -11.6% in test [4]; -18.4% in test [5]; -16.8% in test [6].
As for `CSc1cc(Br)ccc1-n1c(C(=O)c2ccccc2)c(SC)n(-c2ccccc2)c1=O`, the growth inhibition in test [1] is -0.05%; in test [2], 21.3%; in test [3], 20.6%; in test [4], 7.65%; in test [5] it was 15.7%; in test [6] it was 5.05%.
In the case of `N#C/C(C(=N)c1ccccc1)=C1\SS/C(=C(\C#N)C(=N)c2ccccc2)S1`, the growth inhibition is 7.2% in test [1]; 2.35% in test [2]; 7.6% in test [3]; 23.7% in test [4]; 3.7% in test [5]; -4.45% in test [6].
As for `COc1cc(C(=O)NOCc2cccc(C(F)(F)F)c2)cc(OC)c1OC`, the growth inhibition in test [1] is 39.8%; in test [2], -11.2%; in test [3], 15.9%; in test [4] it was -14.8%; in test [5] it was 2.5%; in test [6], 6.25%.
Regarding `NC(=O)O/N=C/c1ccccn1`, the growth inhibition was -12.1% in test [1]; 2.75% in test [2]; -17.4% in test [3]; -10% in test [4]; -2.65% in test [5]; -6.95% in test [6].
For `CC(C)C(NC(=O)C1CCCN1)P(=O)(O)O` (centres undefined), the growth inhibition in test [1] was 10.1%; in test [2] it was 1.7%; in test [3], 4.55%; in test [4], -10.8%; in test [5], 5%; in test [6], 5.9%.
On to `COc1ccc(-c2cc(=O)c3c(O)cc(O)cc3o2)cc1Oc1ccc(-c2cc(=O)c3c(O)cc(O)cc3o2)cc1`, for which the growth inhibition in test [1] is 15.6%; in test [2], -12.2%; in test [3], -12.3%; in test [4], 2.35%; in test [5] it was -3.7%; in test [6] it was 5.1%.
With `CC(=O)Nc1ccc([N+](=O)[O-])cc1[N+](=O)[O-]`, the growth inhibition in test [1] is 3.35%; in test [2] it was -10.9%; in test [3], -4.05%; in test [4], -37.9%; in test [5], -15.6%; in test [6] it was 3.95%.
Take `N#CC(C(=O)CCCC(=O)Nc1ccccc1[N+](=O)[O-])c1ccc(Cl)cc1Cl` (centres undefined): the growth inhibition in test [1] is -10.2%; in test [2] it was -22.6%; in test [3], -36.8%; in test [4] it was -41.5%; in test [5], 0.65%; in test [6], -26.6%.
On to `c1ccc(SCCCCSc2ccccc2)cc1`, for which the growth inhibition in test [1] was 17.1%; in test [2], 5.05%; in test [3], -2.55%; in test [4] it was -38%; in test [5], 14.1%; in test [6], 43%.
For the molecule `CCCCCOP(=O)(Cc1ccc(Cl)cc1)OCCCCC`, the growth inhibition is 99.6% (active) in test [1]; 99.7% (active) in test [2]; 99.5% (active) in test [3]; 99.5% (active) in test [4]; 99.4% (active) in test [5]; 99.5% (active) in test [6].
On to `Cc1cc(=O)cc(-c2ccccc2)[nH]1`, for which the growth inhibition in test [1] is -32.5%; in test [2], -11.3%; in test [3] it was -12.5%; in test [4], -37.3%; in test [5], -2.5%; in test [6] it was 6.55%.
For the molecule `COc1cc(C(c2cc3c(cc2O)OCO3)n2ccnc2)cc(OC)c1OC` (centres undefined), the growth inhibition is -15.2% in test [1]; 1.6% in test [2]; -13.1% in test [3]; 8.75% in test [4]; 2.9% in test [5]; 13.1% in test [6].
`CC(C)=CCCC(C)C=O` (centres undefined): the growth inhibition in test [1] is -11.6%; in test [2], -41.2%; in test [3], -19.4%; in test [4], 4%; in test [5], -20.1%; in test [6], 1.3%.
Take `Cc1ccc(C)c(NC(=O)OC/C=C/c2ccccc2)c1`: the growth inhibition in test [1] is -1.2%; in test [2], 29.2%; in test [3], 19.9%; in test [4] it was -10.9%; in test [5], 26.7%; in test [6] it was 41.2%.
As to `COc1ccc(CC(N)C(N)=O)cc1` (centres undefined), the growth inhibition in test [1] was -6.25%; in test [2], -0.65%; in test [3] it was -4%; in test [4], -12%; in test [5], -0.3%; in test [6], 6.5%.
For the molecule `C(=C\c1ccc2ccc(/C=C/c3ccccc3)cc2c1)/c1ccccc1`, the growth inhibition in test [1] is -15.2%; in test [2] it was 14.7%; in test [3] it was 12.1%; in test [4] it was -26.8%; in test [5], 8.25%; in test [6], -17.1%.
As to `Nc1nc(N)c(Nc2ccc(Cl)cc2)c(Cl)n1`, the growth inhibition in test [1] was 50%; in test [2], 29.2%; in test [3], 66.3%; in test [4] it was 35.2%; in test [5], 40.9%; in test [6], 50.5%.
Consider `Cc1ccc(S(=O)(=O)Nc2ccc3ncsc3c2[N+](=O)[O-])cc1`, for which the growth inhibition in test [1] is 97.2% (active); in test [2] it was 98.7% (active); in test [3], 98.3% (active); in test [4], 98.2% (active); in test [5], 98% (active); in test [6] it was 98% (active).
Consider `CCOC(=O)CC(C)(O)c1ccccc1` (centres undefined), for which the growth inhibition in test [1] is -12.2%; in test [2], -0.55%; in test [3], 23.4%; in test [4], -17.4%; in test [5], 12.3%; in test [6], 0.15%.
On to `CC1=NN(C(=O)c2ccc(Cl)cc2)C(=O)/C1=C/c1ccc(Cl)cc1`, for which the growth inhibition in test [1] is -28.6%; in test [2], -47.4%; in test [3], -69.2%; in test [4] it was -19.6%; in test [5] it was -33%; in test [6] it was -44.2%.
For the molecule `CC(C)C1CCC(O)CC1` (centres undefined), the growth inhibition in test [1] is -14.5%; in test [2] it was 1.9%; in test [3], -3.55%; in test [4], -32.2%; in test [5], 10.3%; in test [6], 9.05%.
Turning to `CCOC(=O)Cn1/c(=N/N=C(\C)c2ccc([N+](=O)[O-])o2)sc2cc(Cl)ccc21`, the growth inhibition in test [1] was -5.75%; in test [2], 9.05%; in test [3] it was 4.8%; in test [4], 14.3%; in test [5], -4.15%; in test [6], 3.35%.
Turning to `Cc1ccccc1C(C#N)/C(=N/NC(=O)C(=O)NN)C(=O)Nc1cccc(C(F)(F)F)c1` (centres undefined), the growth inhibition was 34.1% in test [1]; 10.9% in test [2]; 14.2% in test [3]; 23.1% in test [4]; 0.25% in test [5]; 21.8% in test [6].
For `O=C(Nc1ccc(F)cc1)c1cc2c(cc1Cl)Sc1nccn1S2(=O)=O`, the growth inhibition is -7% in test [1]; -4% in test [2]; -8.8% in test [3]; 16.9% in test [4]; 3.55% in test [5]; 2.7% in test [6].
Take `CNc1ncc(-c2nnnn2-c2ccccc2)c(CN(C)C)n1`: the growth inhibition in test [1] was -36%; in test [2] it was -3.05%; in test [3] it was -3.4%; in test [4], 5.1%; in test [5] it was -3.45%; in test [6] it was 25.2%.
For `O=C1CCN2C(=O)CCN12`, the growth inhibition in test [1] is 1.1%; in test [2], -10.2%; in test [3] it was 18.7%; in test [4], 14.8%; in test [5], 11%; in test [6] it was 2.35%.
`O=[N+]([O-])c1cc(S(=O)(=O)O)cc(S(=O)(=O)O)c1O`: the growth inhibition in test [1] is 12.6%; in test [2], 2.6%; in test [3], 13.2%; in test [4], 19.6%; in test [5], 16.5%; in test [6], 18.1%.
Take `CCOC(=O)Nc1cccc(F)c1`: the growth inhibition in test [1] was -10.9%; in test [2], 14.7%; in test [3], 22.9%; in test [4], -44.6%; in test [5], -21.1%; in test [6] it was -0.5%.
For `N=C(N)SC1CC2CC1C1C=CCC21` (centres undefined), the growth inhibition in test [1] is 6.65%; in test [2] it was -6.6%; in test [3], 16.4%; in test [4] it was -19.1%; in test [5], 9.05%; in test [6], 16.2%.
For `COc1cc2c3c(c1OC)C1(C=CC(=O)C=C1)CC3NCC2` (centres undefined), the growth inhibition in test [1] is -45.9%; in test [2], -4.8%; in test [3], -8.5%; in test [4] it was -10.1%; in test [5], -18.9%; in test [6], -45.6%.
As for `COc1cc2ccc3c(c2cc1OC)CCc1cn[nH]c1-3`, the growth inhibition was 2.05% in test [1]; 3.4% in test [2]; 8% in test [3]; 27.4% in test [4]; 11.8% in test [5]; 9.45% in test [6].
For the molecule `COc1ccc(C(O)c2cc(C(F)(F)F)cc(C(F)(F)F)c2)cc1OC` (centres undefined), the growth inhibition is 9.2% in test [1]; -11.6% in test [2]; 11.2% in test [3]; 8.2% in test [4]; 22.9% in test [5]; 14.3% in test [6].
As to `CCCn1cc2c(=O)[nH]c(SC)nc2n1`, the growth inhibition in test [1] is -4.95%; in test [2] it was -20.8%; in test [3], -1.35%; in test [4], -13.1%; in test [5], -12.7%; in test [6], 10.8%.
Regarding `CC1=CC(=O)CC(C)(C)C1(O)/C=C/C(C)=C/C(=O)O` (centres undefined), the growth inhibition is -11.6% in test [1]; -28.5% in test [2]; -56% in test [3]; -37% in test [4]; -41.7% in test [5]; 5.1% in test [6].
